Consider 15 sequences from paper PMC4081100, “A DNA-binding-site landscape and regulatory network analysis for NAC transcription factors in Arabidopsis thaliana”.

Experiment in all cases: universal protein binding microarray (PBM); transcription factors of Arabidopsis thaliana; high values mean tight binding
The target in one assay is T1, GST-ANAC092(1-176) (Arabidopsis thaliana, UniProt Q9FKA0 1-176).
T1 sequence: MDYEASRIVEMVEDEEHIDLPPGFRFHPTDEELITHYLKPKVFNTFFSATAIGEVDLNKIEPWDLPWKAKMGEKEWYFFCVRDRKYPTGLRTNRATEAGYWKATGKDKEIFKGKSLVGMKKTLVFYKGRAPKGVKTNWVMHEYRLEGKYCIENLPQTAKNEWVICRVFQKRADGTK
The note with it: protein: recombinant; tags: GST; chain copies: 2; dsDNA, one strand shown. A digest of the protocol: (§1)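 Each value is a normalised enrichment score (E-score) describing binding. The GST-tagged proteins, NAC-domain, full-length or DNA-binding-domain, were induced in cells (zinc-finger proteins with zinc acetate added) and purified on glutathione–Sepharose 4B. They were applied at 200 to 500 nM final, in duplicate, to double-stranded custom all-10-mer Agilent 4 × 180K arrays, and gapped and ungapped 8-mers were scored.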

In a further assay the target is T2, GST-ATAF1 NAC domain (Arabidopsis thaliana, UniProt Q39013 7-158).
T2 sequence: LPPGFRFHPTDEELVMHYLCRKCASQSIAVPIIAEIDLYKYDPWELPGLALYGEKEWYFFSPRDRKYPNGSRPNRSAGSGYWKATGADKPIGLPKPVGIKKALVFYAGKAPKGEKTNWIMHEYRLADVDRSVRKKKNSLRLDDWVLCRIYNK
Particulars: protein: recombinant; tags: GST; chain copies: 2; dsDNA, one strand shown. A digest of the protocol: as §1

For assay [1], the target named is T3, GST-ANAC092(1-285) full length (Arabidopsis thaliana, UniProt Q9FKA0 1-285).
T3 sequence: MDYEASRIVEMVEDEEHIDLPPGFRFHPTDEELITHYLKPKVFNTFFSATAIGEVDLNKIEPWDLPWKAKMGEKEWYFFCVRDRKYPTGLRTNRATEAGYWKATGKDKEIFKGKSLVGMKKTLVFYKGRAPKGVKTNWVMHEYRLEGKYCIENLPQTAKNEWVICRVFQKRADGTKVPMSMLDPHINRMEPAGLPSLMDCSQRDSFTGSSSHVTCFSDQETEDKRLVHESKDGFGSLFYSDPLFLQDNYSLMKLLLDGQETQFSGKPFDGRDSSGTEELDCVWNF
The note with it: protein: recombinant; tags: GST; chain copies: 2; dsDNA, one strand shown. A digest of the protocol: as §1

Another assay addresses T4, GST-NAP(1-166) (Arabidopsis thaliana, UniProt O49255 1-166).
T4 sequence: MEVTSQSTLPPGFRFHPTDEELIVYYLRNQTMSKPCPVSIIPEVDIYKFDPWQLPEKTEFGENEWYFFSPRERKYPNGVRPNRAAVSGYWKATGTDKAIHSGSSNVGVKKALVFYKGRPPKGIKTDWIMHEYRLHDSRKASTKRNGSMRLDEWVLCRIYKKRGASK
The note with it: protein: recombinant; tags: GST; chain copies: 2; dsDNA, one strand shown. Put shortly:
as §1

For another assay, the target named is T5, GST-NST2(1-184) (Arabidopsis thaliana, UniProt Q9M274 1-184).
T5 sequence: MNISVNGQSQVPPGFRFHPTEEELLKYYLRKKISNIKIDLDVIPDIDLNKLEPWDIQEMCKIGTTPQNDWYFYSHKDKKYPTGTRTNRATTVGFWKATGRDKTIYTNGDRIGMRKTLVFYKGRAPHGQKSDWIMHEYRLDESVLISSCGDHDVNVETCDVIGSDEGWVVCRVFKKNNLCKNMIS
The note with it: protein: recombinant; tags: GST; chain copies: 2; dsDNA, one strand shown. A digest of the protocol:
as §1

Another assay deals with T6, GST-SND1(1-203) (Arabidopsis thaliana, UniProt Q9LPI7 1-203).
T6 sequence: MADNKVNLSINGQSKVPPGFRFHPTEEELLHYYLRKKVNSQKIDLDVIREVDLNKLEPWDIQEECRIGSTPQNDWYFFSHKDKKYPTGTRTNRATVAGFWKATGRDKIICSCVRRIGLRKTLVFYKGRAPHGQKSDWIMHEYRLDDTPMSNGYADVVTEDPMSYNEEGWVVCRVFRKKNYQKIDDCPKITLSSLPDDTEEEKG
Particulars: protein: recombinant; tags: GST; chain copies: 2; dsDNA, one strand shown. A digest of the protocol: as §1

Another assay concerns the target T7, GST-VND7 NAC domain (Arabidopsis thaliana, UniProt Q9C8W9 9-158).
T7 sequence: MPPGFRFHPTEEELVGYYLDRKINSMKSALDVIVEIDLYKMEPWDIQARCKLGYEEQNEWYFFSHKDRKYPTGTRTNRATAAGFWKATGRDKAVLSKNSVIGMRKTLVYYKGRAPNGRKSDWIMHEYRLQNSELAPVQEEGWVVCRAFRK
Particulars: protein: recombinant; tags: GST; chain copies: 2; dsDNA, one strand shown. Put shortly: as §1

For another assay, the target named is GST-NTL6(1-168) (Arabidopsis thaliana, UniProt Q9SCK6 1-168). Particulars: protein: recombinant; tags: GST; chain copies: 2; dsDNA, one strand shown. A digest of the protocol:
as §1

A further assay concerns the target T8, GST-ANAC019 NAC domain (Arabidopsis thaliana, UniProt Q9C932 14-162).
T8 sequence: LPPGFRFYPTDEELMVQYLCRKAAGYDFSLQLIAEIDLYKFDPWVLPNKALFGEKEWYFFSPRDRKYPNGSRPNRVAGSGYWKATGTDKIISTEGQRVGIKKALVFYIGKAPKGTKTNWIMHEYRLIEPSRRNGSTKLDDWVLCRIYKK
The note with it: protein: recombinant; tags: GST; chain copies: 2; dsDNA, one strand shown. Put shortly:
as §1

In the next assay the target is T9, GST-ANAC055(1-171) (Arabidopsis thaliana, UniProt Q9LDY8 1-171).
T9 sequence: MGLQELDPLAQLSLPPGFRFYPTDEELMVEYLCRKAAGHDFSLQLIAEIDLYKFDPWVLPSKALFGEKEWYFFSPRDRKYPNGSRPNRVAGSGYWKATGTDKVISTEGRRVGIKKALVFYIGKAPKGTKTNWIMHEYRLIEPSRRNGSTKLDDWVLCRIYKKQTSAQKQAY
The note with it: protein: recombinant; tags: GST; chain copies: 2; dsDNA, one strand shown. A digest of the protocol:
as §1

The target of another assay is T10, GST-NTL8 NAC domain (Arabidopsis thaliana, UniProt Q9XIN7 14-156).
T10 sequence: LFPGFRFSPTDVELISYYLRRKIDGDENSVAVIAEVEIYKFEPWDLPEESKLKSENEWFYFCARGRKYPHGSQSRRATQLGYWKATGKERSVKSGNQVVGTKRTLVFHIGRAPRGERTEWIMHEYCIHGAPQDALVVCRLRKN
The note with it: protein: recombinant; tags: GST; chain copies: 2; dsDNA, one strand shown. Put shortly: as §1

Another assay has as its target GST-WRKY1(266-371) (Arabidopsis thaliana, UniProt Q9SI37 266-371). Particulars: protein: recombinant; tags: GST; dsDNA, one strand shown. Put shortly:
as §1

Sequence of GST-WRKY1(266-371) (Q9SI37 266-371): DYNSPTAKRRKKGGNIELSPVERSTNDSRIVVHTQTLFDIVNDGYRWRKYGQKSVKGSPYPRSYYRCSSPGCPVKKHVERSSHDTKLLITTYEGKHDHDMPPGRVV
Sequence of GST-NTL6(1-168) (Q9SCK6 1-168): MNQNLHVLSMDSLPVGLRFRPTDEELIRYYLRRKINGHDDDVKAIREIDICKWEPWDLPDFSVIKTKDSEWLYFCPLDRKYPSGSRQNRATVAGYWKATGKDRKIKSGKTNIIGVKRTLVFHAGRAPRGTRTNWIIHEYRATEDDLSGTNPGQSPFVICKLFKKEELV

For ATCGCGTA, the binding signal in the assay with GST-ANAC092(1-176) came to 0.261 E-score; with GST-ATAF1 NAC domain, 0.165 E-score; in assay [1], 0.404 E-score; with GST-NAP(1-166), 0.149 E-score; with GST-NST2(1-184), 0.211 E-score; with GST-SND1(1-203), 0.442 E-score. Also, in the assay with GST-VND7 NAC domain, the binding signal amounted to 0.104 E-score.
ACCCCGCC: the binding signal was determined as 0.271 E-score with GST-ANAC092(1-176); 0.182 E-score with GST-NTL6(1-168); 0.295 E-score in the assay with GST-ANAC019 NAC domain; 0.123 E-score with GST-ANAC055(1-171); 0.253 E-score with GST-ATAF1 NAC domain; 0.264 E-score in assay [1]. The binding signal came to 0.1 E-score with GST-NAP(1-166); 0.213 E-score with GST-NST2(1-184); 0.284 E-score with GST-NTL8 NAC domain; 0.32 E-score with GST-SND1(1-203); 0.241 E-score with GST-VND7 NAC domain.
Take GAAGGGAA: the binding signal with GST-ANAC092(1-176) came out at 0.091 E-score; in the assay with GST-NTL6(1-168) it was 0.227 E-score; with GST-ANAC019 NAC domain, 0.101 E-score; with GST-NST2(1-184), 0.0954 E-score; with GST-NTL8 NAC domain it was 0.44 E-score; with GST-SND1(1-203), 0.112 E-score. Besides, in the assay with GST-VND7 NAC domain, the binding signal was 0.0803 E-score.
In the case of GGCGTAAC, the binding signal in the assay with GST-ANAC092(1-176) turned out to be 0.21 E-score; with GST-ATAF1 NAC domain it was 0.0594 E-score; in assay [1], 0.277 E-score; in the assay with GST-NAP(1-166) it was 0.0618 E-score; in the assay with GST-NST2(1-184) it was 0.129 E-score; with GST-SND1(1-203) it was 0.421 E-score. Further, the binding signal in the assay with GST-VND7 NAC domain came out at 0.0835 E-score.
With ACGCTATC, the binding signal with GST-ANAC092(1-176) amounted to 0.43 E-score; in the assay with GST-ANAC019 NAC domain, 0.106 E-score; in the assay with GST-ATAF1 NAC domain, 0.0721 E-score; in assay [1], 0.454 E-score; in the assay with GST-NAP(1-166) it was 0.104 E-score; with GST-NST2(1-184), 0.303 E-score. Also, the binding signal worked out at 0.431 E-score in the assay with GST-SND1(1-203) and 0.0789 E-score with GST-VND7 NAC domain.
Regarding CGTAGACC, the binding signal stood at 0.0522 E-score in the assay with GST-SND1(1-203) and 0.434 E-score with GST-WRKY1(266-371).
As to GGCGTCAA, the binding signal with GST-SND1(1-203) amounted to 0.0673 E-score; with GST-WRKY1(266-371) it was 0.401 E-score.
TCGCGTAA: the binding signal with GST-ANAC092(1-176) turned out to be 0.283 E-score; with GST-NTL6(1-168) it was 0.0668 E-score; in the assay with GST-ANAC055(1-171), 0.0885 E-score; with GST-ATAF1 NAC domain it was 0.141 E-score; in [1], 0.385 E-score; with GST-NST2(1-184), 0.259 E-score. Also, the binding signal with GST-SND1(1-203) is 0.459 E-score; with GST-VND7 NAC domain it was 0.14 E-score.
On to CCAAGTCA, for which the binding signal stood at 0.0686 E-score in the assay with GST-SND1(1-203) and 0.426 E-score with GST-WRKY1(266-371).
As to GCTAAGGA, the results for the binding signal (in the assay with GST-NTL6(1-168); in assay [1]; with GST-SND1(1-203)) were 0.41 E-score, 0.142 E-score and 0.064 E-score, respectively.
On to CACGCGAA, for which the binding signal with GST-ANAC092(1-176) came to 0.343 E-score; with GST-NTL6(1-168), 0.17 E-score; with GST-ANAC055(1-171) it was 0.0997 E-score; in assay [1], 0.402 E-score; in the assay with GST-NST2(1-184) it was 0.188 E-score; with GST-NTL8 NAC domain, 0.0576 E-score. Also, the binding signal in the assay with GST-SND1(1-203) came to 0.213 E-score.
On to GCACTCAA, for which the binding signal stood at 0.391 E-score with GST-ANAC092(1-176); 0.0807 E-score in the assay with GST-ATAF1 NAC domain; 0.426 E-score in assay [1]; 0.196 E-score in the assay with GST-NST2(1-184); 0.0643 E-score in the assay with GST-NTL8 NAC domain; 0.263 E-score with GST-SND1(1-203).
With ACGCCACC, the binding signal came to 0.456 E-score with GST-ANAC092(1-176); 0.145 E-score with GST-ANAC019 NAC domain; 0.0815 E-score with GST-ANAC055(1-171); 0.262 E-score with GST-ATAF1 NAC domain; 0.472 E-score in assay [1]; 0.0741 E-score with GST-NAP(1-166). Further, the binding signal with GST-NST2(1-184) is 0.276 E-score; with GST-SND1(1-203), 0.408 E-score.
As to ATCGCGTG, the binding signal was determined as 0.382 E-score with GST-ANAC092(1-176), 0.441 E-score in assay [1], 0.135 E-score with GST-NST2(1-184) and 0.266 E-score with GST-SND1(1-203).
Regarding CACGCTAG, the binding signal came to 0.389 E-score with GST-ANAC092(1-176); 0.115 E-score with GST-ANAC019 NAC domain; 0.101 E-score with GST-ANAC055(1-171); 0.426 E-score in assay [1]; 0.0849 E-score with GST-NAP(1-166); 0.156 E-score with GST-NST2(1-184). Also, the binding signal with GST-SND1(1-203) was 0.218 E-score.
